Common to all, as to test: NCI-60 one-dose screen, 48 h (100 = growth as untreated, 0 = no growth, -100 = all killed)
What all share (details): 10 µM unless noted

Assay [1] concerns SR leukemia.
Assay [2] has as its system RPMI-8226 leukemia.
Assay [3] has as its system OVCAR-8 ovarian.
The test system of assay [4] is OVCAR-5 ovarian.
Assay [5] relates to OVCAR-4 ovarian.
Assay [6] concerns SK-OV-3 ovarian.
Assay [7] relates to IGROV1 ovarian.
Assay [8] concerns OVCAR-3 ovarian.
For assay [9], the system named is HS 578T breast.
Assay [10] relates to NCI/ADR-RES ovarian.

From PubChem BioAssay (NCI) come the findings set out here.

This is part of a sample that, as a whole, favours compounds with a hit. Of some 83,000 tested, about 20% had one in any assay.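 Each cell line was grown in a 96-well plate and treated with one concentration of compound for 48 hours. Values below 10 were considered active.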 Unmarked numbers belong to inactive results. Activity calls are given as the source filed them.

Take `O=C1NC(=O)C(=Cc2cn(Cc3ccccn3)c3ccccc23)C(=O)N1`: the growth was 93% in assay [1]; 96.1% in [2]; 101% in assay [3]; -50.9% (active) in assay [4]; 93.4% in assay [5]; 89.8% in [6]. Moreover, the growth in assay [7] is 31.6%; in assay [8] it was 102%; in [9], 94.7%; in assay [10], 100%.

Regarding `CN(C)C(=O)OCc1nc2c(N3CCOCC3)nc(-c3ccccc3)nc2n1C`, the growth in assay [1] is 4.42% (active); in assay [2], -30% (active); in [3], -5.95% (active); in assay [4] it was -85.5% (active); in assay [5], -82.2% (active); in assay [6] it was 59.7%. The growth is -95.2% (active) in assay [7], -78.1% (active) in [8], -35.2% (active) in [9] and -8.35% (active) in assay [10].

`O=C(N/N=C/c1cccnc1)c1ccccc1Nc1cccc(C(F)(F)F)c1`: the growth was -15.3% (active) in [1]; 71.1% in assay [2]; 83.1% in [3]; 96.4% in assay [4]; 70.3% in assay [5]; 80.3% in assay [6]. Moreover, the growth in assay [7] was 91.4%; in assay [8], 75.4%; in [9], 100%; in assay [10] it was 79%.

Turning to `C[C@@H]1CN(Cc2ccc(/C=C/c3n[nH]c4ccc5nc(-c6cn[nH]c6C(F)(F)F)c6c(c5c34)CCCC6)cc2)C[C@H](C)O1`, the growth was 7.98% (active) in assay [1]; 34.3% in [2]; 33.4% in assay [3]; 19.7% in assay [4]; 29.9% in assay [5]; 22.5% in assay [6]. Moreover, the growth in [7] was 1.46% (active); in assay [8] it was 38.2%; in [9], 3.34% (active); in assay [10], 28.7%.

Take `CN1CCN(CCCNc2nccc(-c3c(-c4ccc(F)c(O)c4)nc4sccn34)n2)S1(=O)=O`: the growth in [1] is 58.1%; in [2] it was 87.4%; in assay [3], 96.1%; in assay [4], 131%; in assay [5], 133%; in assay [6], 91.8%. In addition, the growth was 98.5% in assay [7], 116% in assay [8], 97.2% in assay [9] and 99.5% in [10].

For `COc1ccccc1C(C[N+](=O)[O-])c1c(-c2ccccc2)[nH]c2cc(C)ccc12` (stereo not given), the growth in [1] is 24.2%; in [2] it was 61.5%; in assay [3], 75.3%; in [4], 89.5%; in assay [5], 81.7%; in assay [6], 88.6%. Further, the growth in assay [7] is 53.6%; in [8], 76.1%; in assay [9], 83%; in assay [10] it was 50.1%.

For `COc1cccc2c1C(=O)c1c(O)c3c(c(O)c1C2=O)C[C@@](O)(C(=O)CO)C[C@@H]3O[C@H]1C[C@H](N)[C@@H](O)[C@H](C)O1`, the growth in [1] was -2.27% (active); in [2], 6.05% (active); in [3], 7.14% (active); in [4] it was 15.2%; in assay [5] it was 7.72% (active); in [6], 7.22% (active). Besides, the growth in [7] is 18.4%; in [8] it was -0.462% (active); in assay [9] it was -18.2% (active); in [10], 70.5%.

Take `COc1cc2c(cc1[N+](=O)[O-])-c1ccc([N+](=O)[O-])cc1/C2=N\O`: the growth in [1] was 62%; in assay [2], 84%; in assay [3] it was 80.1%; in [4] it was 102%; in assay [5], 79.6%; in assay [6], 96.4%. Besides, the growth in assay [7] was 97.3%; in assay [8], 104%; in assay [9] it was 89%; in assay [10] it was 77.1%.

As for `CC(C)NC(=O)N1C(=O)CCC1NNC(=O)c1ccc([N+](=O)[O-])cc1` (stereo not given), the growth is 94.9% in assay [1]; 110% in assay [2]; 111% in [3]; 103% in [4]; 97.9% in assay [5]; 113% in assay [6]. Further, the growth was 104% in [7], 105% in [8], 117% in [9] and 95% in [10].

As for `COc1ccc(C2=NN(C(C)=O)C(c3cn(Cc4ccc(Cl)cc4)c4ccccc34)C2)cc1` (stereo not given), the growth in assay [1] is 66.2%; in assay [2], 50%; in [3], 78.3%; in [4] it was 79.6%; in [5] it was 70.1%; in assay [6], 90.1%. For the same compound, the growth in assay [7] was 77.5%; in assay [8] it was 78.1%; in assay [9], 75.9%; in assay [10], 75%.

Turning to `O=C(CCN1CCCC1)Nc1ccc2c(NCc3ccc(F)cc3)c3ccccc3nc2c1`, the growth is -13.2% (active) in assay [1]; -34.8% (active) in [2]; 2.58% (active) in assay [3]; 2.2% (active) in assay [4]; -30.9% (active) in [5]; -5.63% (active) in assay [6]. Moreover, the growth in assay [7] was -2.1% (active); in [8] it was -46.5% (active); in assay [9], -9.73% (active); in assay [10], 70.3%.

For `COc1cnccc1-c1nc2ccc3[nH]ncc3c2c2c1CCCC2`, the growth in assay [1] is 8.78% (active); in assay [2] it was 61.6%; in assay [3] it was 69.1%; in [4], 74.8%; in assay [5] it was 85.9%; in assay [6], 41.9%. The growth in assay [7] was 33.4%; in assay [8] it was 84.3%; in assay [9] it was -1.02% (active); in assay [10], 64.2%.

Regarding `O=C(OCc1nc2nc(Cl)nc(N3CCOCC3)c2[nH]1)n1ccnc1`, the growth in assay [1] was -14.2% (active); in assay [2], -35.7% (active); in assay [3] it was -44.9% (active); in [4], 22.3%; in assay [5] it was -38.3% (active); in assay [6], 46.2%. Besides, the growth in [7] was 2.36% (active); in assay [8], -84.9% (active); in [9] it was 5.43% (active); in [10] it was 6.27% (active).

`O=C1CCCCCCCCC(O)C(O)CCCC(c2cccs2)O1` (stereo not given): the growth was -12.3% (active) in [1]; 87.1% in [2]; 99% in [3]; 95.3% in [4]; 78.8% in [5]; 82.1% in assay [6]. In addition, the growth was 97.8% in assay [7], 102% in assay [8], 103% in [9] and 91.1% in [10].

For `COc1ccc(-c2ncc(-c3ccccc3)[nH]2)cc1OC`, the growth in [1] is 11%; in [2], 89.5%; in assay [3], 113%; in [4], 113%; in assay [5], 116%; in assay [6] it was 125%. Moreover, the growth was 119% in assay [7], 103% in assay [8], 102% in assay [9] and 121% in assay [10].

As for `CNC(=O)c1c(NC(=O)c2ccc(C(C)C)cc2)sc2c(CN(C)C)c(O)ccc12`, the growth in assay [1] was -9.94% (active); in [2] it was 22.5%; in assay [3], 112%; in assay [4], 106%; in assay [5], 98.6%; in [6], 99.7%. Besides, the growth in assay [7] was 90.5%; in assay [8], 99.3%; in assay [9], 89.6%; in assay [10], 91.3%.

For `CN1C(=O)N(C)C2NC(N/N=C/c3ccccc3)=NC21` (stereo not given), the growth in [1] was 117%; in assay [2], 138%; in [3], 102%; in [4] it was 98.3%; in assay [5], 103%; in [6], 115%. The growth in [7] is 102%; in assay [8], 106%; in [9], 94.7%; in assay [10], 104%.

As for `Fc1cc(C2=NNC(c3ccc[nH]3)C2)ccc1-n1ccc(C(F)(F)F)n1` (stereo not given), the growth in assay [1] was 77.9%; in assay [2], 0.914% (active); in [3], 89%; in assay [4] it was 96.7%; in assay [5], 93.6%; in assay [6], 112%. The growth in assay [7] was 90%; in assay [8], 85.6%; in assay [9] it was 103%; in [10] it was 90.6%.

For the compound `COc1cc(NCCN(CC(C)C)C2CCCC2)c2ncccc2c1`, the growth in [1] was 82.6%; in assay [2], 99.2%; in assay [3], 84.9%; in [4] it was 96.4%; in [5], 36.6%; in [6] it was 97.7%. The growth in assay [7] was 86.8%; in assay [8] it was 83.1%; in assay [9], 84.2%; in assay [10], 86.6%.

Consider `COc1cc2nc(-c3ccc(C(F)(F)F)cc3)cc(OCCN3CCC(O)CC3)c2cc1OC`, for which the growth was 35.4% in assay [1]; 41.2% in assay [2]; 80% in [3]; 51% in assay [4]; 88.3% in assay [5]; 85.4% in assay [6]. Moreover, the growth in assay [7] was 42.1%; in [8], 93.8%; in assay [9] it was 79.1%; in assay [10] it was 53.5%.

For `CCc1c(Nc2ccc(C)cc2)nc(N)[nH]c1=O`, the growth in assay [1] is 87.9%; in assay [2], 103%; in [3] it was 102%; in assay [4] it was 101%; in assay [5], 108%; in [6] it was 114%. Besides, the growth is 102% in assay [7], 119% in [8], 111% in assay [9] and 106% in assay [10].

Regarding `CS(=O)(=O)Nc1cc(-c2ccc3ncnc(Nc4ccc5[nH]ncc5c4)c3c2)cnc1Cl`, the growth was 63.2% in assay [1]; 102% in assay [2]; 86% in [3]; 59.8% in [4]; 84.7% in [5]; 76% in assay [6]. Also, the growth was 42.5% in assay [7], 59.2% in assay [8], 21.7% in assay [9] and 91.2% in assay [10].

As for `COc1cc(/C=C/C(=O)c2ccc(Nc3ncnc4ccccc34)cc2)cc(OC)c1`, the growth in [1] was 0.253% (active); in [2], 2.26% (active); in assay [3] it was 57.5%; in assay [4], 101%; in [5] it was 79.8%; in [6], 128%. In addition, the growth was 60.2% in assay [7], 36.4% in assay [8], 82.4% in [9] and 73.6% in [10].

As for `COc1ccc(C(O)c2cc3c(N)c(C(=O)Nc4cccc(OC)c4)sc3nc2C)cc1` (stereo not given), the growth was 2.51% (active) in assay [1]; 6.06% (active) in [2]; 5.76% (active) in assay [3]; 23% in assay [4]; 36.5% in assay [5]; 19.5% in assay [6]. For the same compound, the growth in assay [7] was 15.4%; in [8], 0.638% (active); in assay [9] it was 23.7%; in [10], 13.7%.

Take `COc1cc2oc(-c3cccc(C(=O)Nc4ccc(Cl)cc4)c3)cc(=O)c2c(OC)c1OC`: the growth in [1] was 8.67% (active); in assay [2], -18.3% (active); in assay [3], 23.5%; in assay [4] it was 57.5%; in [5] it was 60.5%; in assay [6], 33.6%. Also, the growth in assay [7] was 25.5%; in [8] it was 43.1%; in assay [9], 33%; in assay [10], 26.2%.

For `COc1ccc(C(=O)c2cc(C)c(OC)c(C)c2)c(OC)c1O`, the growth is 18.8% in [1]; 25.9% in assay [2]; 11.3% in assay [3]; 46.9% in assay [4]; 41.1% in [5]; -10.5% (active) in assay [6]. The growth was 25.9% in assay [7], -15.8% (active) in [8], 18.1% in [9] and 1.87% (active) in [10].

As to `COC(=O)C1=C(C(=O)ONCCN(C)C)C2C=CC1(C(Cc1ccccc1)Nc1ccc(F)cc1)O2` (stereo not given), the growth was 10.7% in [1]; 71.2% in assay [2]; 97.7% in assay [3]; 100% in [4]; 94.5% in [5]; 104% in assay [6]. In addition, the growth was 92.4% in assay [7], 39.9% in [8], 125% in assay [9] and 102% in assay [10].
